Screening data as filed in PubChem.
In the library only some 3.5% were active in any assay of this set; here they are far more common.
TEAD-YAP inh: TEAD-YAP interaction inhibition | hit rate 1.4% among 640,000 | AID 1259422 | inhibition, % at 9.12 µM | HEK-TIYL cells, TEAD-Gal4/YAP UAS-luciferase luminescence; in the data active means inhibition above about 32%;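 further: 0% = median of test compound wells and 100% = reference inhibitor wells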
MITF primary: blocks human microphthalmia-associated transcription factor; hit rate 0.91% among 650,000; inhibition, % at 2.6 µM; O75030; AlphaScreen MITF homodimerization, bead proximity signal; in the data active means inhibition above about 50%;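 further: 0% = vehicle wells with protein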
Target sequence (O75030 whole entry, looked up): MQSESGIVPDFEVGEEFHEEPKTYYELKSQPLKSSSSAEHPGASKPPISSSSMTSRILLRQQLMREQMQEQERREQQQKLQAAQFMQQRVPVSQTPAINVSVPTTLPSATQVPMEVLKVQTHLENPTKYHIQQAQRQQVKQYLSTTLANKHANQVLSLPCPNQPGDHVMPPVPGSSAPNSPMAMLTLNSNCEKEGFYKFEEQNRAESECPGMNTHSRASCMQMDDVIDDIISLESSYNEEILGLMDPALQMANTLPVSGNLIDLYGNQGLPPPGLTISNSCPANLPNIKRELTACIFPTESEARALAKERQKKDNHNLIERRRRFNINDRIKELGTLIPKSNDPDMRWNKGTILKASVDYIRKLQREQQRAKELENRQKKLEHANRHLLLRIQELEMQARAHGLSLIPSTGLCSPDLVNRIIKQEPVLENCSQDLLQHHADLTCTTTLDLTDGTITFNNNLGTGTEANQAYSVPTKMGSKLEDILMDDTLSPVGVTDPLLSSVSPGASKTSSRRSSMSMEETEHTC
FBW7 act: activators of human E3 ligase FBW7; hit rate 0.13% among 650,000; AID 1259310; normalized activity (activation), % at 26.1 µM; Q969H0; AlphaScreen FBW7–phospho-cyclin E peptide binding, activator screen; in the data active means normalized activity above about 1.9%;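 further: purified mutant Fbw7 with reduced substrate affinity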
GPR151 ag: activators of human GPR151 | Q8TDV0 | PathHunter beta-arrestin GPR151 cells, luminescence | activation, % at 11.2 µM | hit rate 1% among 650,000 | AID 1508602; in the data active means activation above about 4.9%;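 further: 0% = median of compound wells and 100% = cells with positive control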
MITF inh conf: human MITF inhibition, confirmation; shares compounds with MITF primary; AlphaScreen MITF homodimerization, biotin/His-MITF beads; inhibition, % at 2.6 µM; hit rate 16% among 4,700;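 active means inhibition above a cutoff derived from the DMSO control wells, cut at about 28% in these data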;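 further: 0% = MITF dimer wells with DMSO only; inhibitors lower the bead chemiluminescence by keeping MITF from dimerizing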
AlphaScreen DR: counter-screen: compounds optically interfering with AlphaScreen; shares compounds with MITF primary; AlphaScreen optical interference counterscreen, cell-free; IC50, µM; hit rate 6% among 480; AID 1259373; call rule not given here
AlphaScreen intf2: AlphaScreen optical interference, counter-screen; shares compounds with MITF primary; inhibition, % at 2.6 µM; hit rate 7.6% among 4,700; LysRS AlphaScreen counterscreen, signal interference, triplicate;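 active means inhibition above a cutoff derived from the DMSO control wells, cut at about 30% in these data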
* marks the source's active call; other numbers are inactive results; nt = no result shown.

SMILES | TEAD-YAP inh | MITF primary | FBW7 act | GPR151 ag | MITF inh conf | AlphaScreen intf2 | others
COC(=O)C(Sc1c(O)cc(C)oc1=O)(C(F)(F)F)C(F)(F)F | -10 | 5 | -1 | 0 | nt | nt
Cc1ccc(C)n1C(CC(=O)O)c1cccc(Cl)c1 (stereo not drawn) | 3 | 77* | 0 | 0 | 16 | 7
O=C(c1ccccc1F)N1CCN(Cc2cccc(F)c2)CC1 | -6 | 54* | 0 | 1 | -3 | 4
Cc1nnc(SCc2ccc(Cl)cc2)nc1/C=C/N(C)C | 8 | 12 | 0 | 0 | nt | nt
COc1ccc(/C=N/Nc2ccc3ccccc3n2)c(OC)c1OC | -40 | 4 | 0 | -1 | nt | nt
CC1CC(C)CN(S(=O)(=O)c2ccc3c(c2)C(C)(C)C(=O)N3C)C1 (stereo not drawn) | -10 | 8 | 0 | -2 | nt | nt
COCCNCCCOc1ccc(C(C)C)c(C)c1 | -11 | 12 | 0 | -2 | nt | nt
COc1cc(-c2ccnc(N)n2)ccc1NC(=O)[C@H]1COc2ccccc2O1 | 7 | 66* | 2.5* | 1 | 52* | -3 | AlphaScreen DR=>6.5
CC(C)CC(=O)N1CCN(Cc2ccncc2)CC1 | -2 | 65* | 0 | -1 | 8 | 14
O=[N+]([O-])c1ccc(CN2CCN(c3ncccn3)CC2)o1 | 9 | 58* | 0 | 0 | 5 | 1
CCCNS(=O)(=O)c1ccc2[nH]c3c(c2c1)CCCC3 | 5 | 4 | 0 | 2 | nt | nt
Cc1ccc2[nH]c3c(c2c1)CCNC31CCN(C(=O)N[C@@H](C)c2ccccc2)CC1 | -16 | 16 | 0 | 1 | nt | nt
Cc1ccccc1C(=O)N/N=C/c1ccc(O)c(O)c1 | -35 | 9 | 0 | -1 | nt | nt
CCOC(=O)N1CCN(Cc2cn3ccccc3n2)CC1 | 3 | 61* | 0 | 1 | -3 | -2
CCCOC(=O)Nc1ccc(S(=O)(=O)Nc2ncccn2)cc1 | 6 | 3 | 0 | -1 | nt | nt
O=C(/C=C/c1ccco1)Nc1cccc(NC(=O)/C=C/c2ccco2)n1 | -48 | 82* | 0 | -1 | 49* | 1 | AlphaScreen DR=>6.7
N#Cc1c(-c2ccc(Br)cc2)cc(C2CC2)nc1SCC(=O)c1ccccc1 | -4 | 66* | 0 | 0 | -7 | 16
O=C1C(=O)N(CCBr)C(c2ccccc2)/C1=C(\O)c1ccccc1 (stereo not drawn) | -12 | 59* | 0 | 0 | -2 | -1
COc1ccc(C23CC4CC(CC(C4)C2)C3)cc1[N+](=O)[O-] | -1 | 0 | 0 | 0 | nt | nt
COc1cc(OC)c(OC)cc1/C=N/NC(=O)CC1C(=O)NN=C1C (stereo not drawn) | 13 | 66* | 0 | 0 | 1 | -3
CN(Cc1ccco1)S(=O)(=O)c1ccc2[nH]cc(C(=O)O)c(=O)c2c1 | -1 | 54* | 0 | 1 | 30* | 5 | AlphaScreen DR=>6.5
CCOc1ccc(/C=C/C(=O)Nc2ccc(N3CCOCC3)cc2)cc1 | 13 | 87* | 0 | 0 | 7 | 14
CN1CCN(CC(O)Cn2cc(/C=C/C(=O)c3cccs3)c3ccccc32)CC1 (stereo not drawn) | 12 | 5 | 0 | -3 | nt | nt
CCn1cc(C(=O)NC2CCCCC2)c(=O)c2cc(S(=O)(=O)N3CCOCC3)ccc21 | -3 | 2 | 0 | 0 | nt | nt
Cc1cccc(NC(=O)c2cc(S(=O)(=O)N(C)Cc3ccccc3)ccc2F)c1C | 2 | 13 | 0 | -1 | nt | nt
SMILES | TEAD-YAP inh | MITF primary | FBW7 act | GPR151 ag | MITF inh conf | AlphaScreen intf2 | others
COc1cc(CN2CCN(Cc3cccc(Cl)c3)CC2)cc(OC)c1OC | 2 | 69* | 0 | -1 | 7 | 13
O=C(NC(=S)Nc1ccc2oc(-c3ccccc3)nc2c1)c1cncc(Br)c1 | -3 | 4 | 0 | 0 | nt | nt
Cc1[nH]c(=O)[nH]c(=O)c1S(=O)(=O)N1CCN(Cc2ccc3c(c2)OCO3)CC1 | 2 | -17 | 0 | 0 | nt | nt
O=C(Nc1c(F)cccc1F)NC1(C(F)(F)F)Oc2ccc(Cl)cc2O1 (stereo not drawn) | 2 | 7 | 0 | 3 | nt | nt
COc1cc(CN2CCC(C(=O)N3CCCC(C)C3)CC2)cc(Br)c1O (stereo not drawn) | -1 | 52* | 1 | -1 | -7 | -4
Cn1c(CNc2nc3ccccc3n2CCN2CCOCC2)nc2ccccc21 | -13 | 12 | 0 | -1 | nt | nt
NCc1nc2ccc(Cc3ccc4nc(CN)[nH]c4c3)cc2[nH]1 | -4 | 105* | 0 | -1 | 84* | 100*
O=C(c1ccncc1)N1C2C=CC(C2)C1(C(F)(F)F)C(F)(F)F (stereo not drawn) | 0 | 68* | 0 | 0 | 59* | -6 | AlphaScreen DR=>6.5
OC(COC1CCCc2ccccc21)CN1CCN(Cc2ccc3c(c2)OCO3)CC1 (stereo not drawn) | -5 | 80* | 0 | 1 | 12 | 10
CCN1CCN(CCCCOc2ccc(C)cc2I)CC1 | 5 | 53* | 1 | -1 | 9 | 15
COc1ccc(CCNc2ncc3c(n2)CC(c2ccccc2)CC3=O)cc1 (stereo not drawn) | -10 | 4 | 0 | 0 | nt | nt
CCC(=O)Nc1nc2n(n1)C(c1ccccc1)CC(c1ccc(Cl)cc1)N2 (stereo not drawn) | 3 | 12 | 0 | -1 | nt | nt
CC(C)C(C)NC(=O)CSc1nnc(NCc2ccccc2)s1 (stereo not drawn) | -9 | 53* | 0 | 1 | 3 | 8
FC(F)(F)c1cccc(-c2cc(NCCCn3ccnc3)nc(-c3ccccn3)n2)c1 | 7 | 21 | -1 | 1 | nt | nt
Cc1ccccc1C(=O)NC(C)c1nnc2n1CCN(Cc1ccoc1)CC2 (stereo not drawn) | -1 | -2 | 0 | -1 | nt | nt
CCc1ccc(-n2nnc(-c3nc(-c4ccccc4F)no3)c2N)cc1 | -4 | 11 | 0 | 1 | nt | nt
CCOc1ncccc1C(=O)OCC(=O)Nc1oc(-c2ccco2)c(-c2ccco2)c1C#N | 2 | 71* | 0 | -1 | 72* | 5 | AlphaScreen DR=>6.4
C=CCc1cccc(C)c1OCCCN1CCCC1 | 8 | 57* | 1 | 0 | 16 | 16
CCC(=O)Nc1ccc(NC(=S)NC(=O)/C=C/c2ccco2)cc1 | -2 | 12 | 0 | 1 | nt | nt
COc1ccccc1OCCN1CCOCC1 | -4 | 54* | 0 | -1 | 6 | 9
COCCNC(=O)CN(C(=O)CCC(=O)Nc1ccccn1)c1ccc2c(c1)OCO2 | -5 | 8 | 0 | -1 | nt | nt
O=C1CN(Cc2ccccc2)CC(=O)N1 | 6 | 8 | 0 | 2 | nt | nt
O=C(/C=C/c1ccc(F)cc1)c1ccc(N2CCOCC2)cc1 | -13 | 2 | 0 | 1 | nt | nt
NC(=O)c1ccc2nc(-c3cccs3)sc2c1 | 33* | 73* | 0 | -8 | 60* | 6 | AlphaScreen DR=>6.2
OCCN(CCO)C(=S)Nc1ccccc1 | 4 | 0 | 0 | 0 | nt | nt
SMILES | TEAD-YAP inh | MITF primary | FBW7 act | GPR151 ag | MITF inh conf | AlphaScreen intf2 | others
Cc1ccc(OCCCC(=O)Nc2ccc3c(c2)OCCO3)c(C)c1 | 12 | 0 | 1 | 3 | nt | nt
O=C(NCCc1ccncc1)c1csc(-n2cccc2)n1 | -1 | 52* | 0 | 0 | 5 | 8
CC(C)(C)c1nc2scc(-c3ccccc3)c2c(=O)o1 | 0 | 3 | 0 | 1 | nt | nt
CCOc1ccccc1N(C)S(=O)(=O)c1ccc2[nH]cc(C(=O)NCc3ccco3)c(=O)c2c1 | -4 | -12 | 0 | 0 | nt | nt
COc1ccc(S(=O)(=O)Nc2ccc(C)c(C)c2)cc1[N+](=O)[O-] | 1 | 10 | 0 | 4 | nt | nt
CCOc1cc(CN2CCN(C3CC4CCC3C4)CC2)ccc1OC (stereo not drawn) | 6 | 69* | 0 | 0 | -20 | -2
Cc1cccc(N=c2sc(C3=c4ccccc4=NC3=O)c(O)n2-c2cccc(C)c2)c1 | 2 | -3 | 0 | 0 | nt | nt
COc1ccc(CNC(=O)c2cnn3c(C)c(Cc4cccc(Cl)c4)c(C)nc23)cc1 | 21 | 7 | 0 | 1 | nt | nt
